Compound activity deposited in PubChem BioAssay by National Center for Advancing Translational Sciences (NCATS).
This is a sample that favours compounds with a hit; in the whole collection about 9.9% have one here.
HPGD block – qHTS Assay for Inhibitors of HPGD (15-Hydroxyprostaglandin Dehydrogenase) | 15-hydroxyprostaglandin dehydrogenase [NAD(+)] (Homo sapiens), P15428 | purified HPGD, NADH fluorescence kinetic, PGE2 substrate | Potency, µM, for inactives: at the top dose activity change, negative = inhibition, actives largely listed as inhibitors | 4.3% of 150,000 active | AID 894, 2007
Target sequence (P15428 whole entry, looked up): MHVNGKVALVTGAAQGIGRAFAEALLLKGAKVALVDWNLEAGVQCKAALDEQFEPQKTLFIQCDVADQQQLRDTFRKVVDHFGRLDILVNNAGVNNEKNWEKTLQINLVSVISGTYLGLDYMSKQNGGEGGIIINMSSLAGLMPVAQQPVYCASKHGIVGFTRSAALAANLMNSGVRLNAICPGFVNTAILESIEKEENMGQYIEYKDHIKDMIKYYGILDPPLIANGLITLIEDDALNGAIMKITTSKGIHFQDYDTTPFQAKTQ
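NADH formation kinetics: reaction with 30 uM PGE2 and 1 mM NAD+ (final), 20 nM enzyme, Tris-HCl pH 8 with Tween 20, after 15 min compound preincubation at room temperature. Fluorescence change, last versus first of five reads.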
JMJD2E inh – qHTS Assay for Inhibitors of Human Jumonji Domain Containing 2E (JMJD2E); 1.6% of 230,000 active; Potency, µM (top dose mostly 57.1 µM), inactives show top-dose activity change, negative = inhibition, usual class: inhibitors; JMJD2E catalytic domain, FDH-coupled NADH fluorescence (FDH is formaldehyde dehydrogenase); Lysine-specific demethylase 4E (Homo sapiens), B2RXH2; AID 2147, 2009;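 further: 0% = wells with enzyme and -100% = buffer wells without enzyme; nearly all actives have a fitted effect of over 50% in size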
Tau fibril ThT – qHTS for Inhibitors of Tau Fibril Formation, Thioflavin T Binding | recombinant tau K18 P301L, heparin-induced fibrillization, ThT fluorescence | AID 1460, 2008 | Potency, µM (doses to about 57.4 µM), inactives show top-dose activity, negative = inhibition, hits mostly inhibitors | Microtubule-associated protein tau (Homo sapiens), P10636 | 2.1% of 270,000 active; active means well fitted curve in the direction sought with a large enough effect; inconclusive means small, poorly fitted or top-dose-only effect, or another doubt; inactive means no such curve, though single readings can be large; an effect the other way counts as inactive or inconclusive; further: nearly all actives have a fitted effect of over 55% in size
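Heparin-induced (20 uM) aggregation of recombinant human K18 P301L tau, 15 uM unlabeled with 0.24 uM labeled, pH 7 acetate buffer, 6 hr at 37 C with compound. Fibrils quantified by 30 uM ThT fluorescence after 1 hr ambient incubation.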
Tau fibril FP – qHTS for Inhibitors of Tau Fibril Formation, Fluorescence Polarization; 0.39% of 280,000 active; K18 P301L tau heparin fibrillization, Alexa594 FP, 6 h; Potency, µM (doses to about 57.7 µM), without a hit: top-dose activity, negative = inhibition, hits mostly inhibitors; AID 1468, 2008; active means well fitted curve in the direction sought with a large enough effect; inconclusive means small, poorly fitted or top-dose-only effect, or another doubt; inactive means no such curve, though single readings can be large; an effect the other way counts as inactive or inconclusive; further: nearly all actives have a fitted effect of over 55% in size
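Read-out: fluorescence polarization of Alexa 594-labeled tau (0.24 uM), 555 nm excitation, 632 nm emission. Mixtures held 15 uM unlabeled K18 P301L, compound and 20 uM heparin, pH 7 acetate buffer, incubated 6 hr at 37 C.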
ALDH1A1 inh – qHTS Assay for Inhibitors of Aldehyde Dehydrogenase 1 (ALDH1A1). Potency, µM (highest dose often 75.3 µM), for inactives: at the top dose activity, negative = inhibition, usual class: inhibitors. Purified ALDH1A1, NADH fluorescence, propionaldehyde substrate. 7.3% of 220,000 active. Aldehyde dehydrogenase 1A1 (Homo sapiens), P00352;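 further: plate controls were no enzyme wells and a reference inhibitor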
Target sequence (P00352 whole entry, looked up): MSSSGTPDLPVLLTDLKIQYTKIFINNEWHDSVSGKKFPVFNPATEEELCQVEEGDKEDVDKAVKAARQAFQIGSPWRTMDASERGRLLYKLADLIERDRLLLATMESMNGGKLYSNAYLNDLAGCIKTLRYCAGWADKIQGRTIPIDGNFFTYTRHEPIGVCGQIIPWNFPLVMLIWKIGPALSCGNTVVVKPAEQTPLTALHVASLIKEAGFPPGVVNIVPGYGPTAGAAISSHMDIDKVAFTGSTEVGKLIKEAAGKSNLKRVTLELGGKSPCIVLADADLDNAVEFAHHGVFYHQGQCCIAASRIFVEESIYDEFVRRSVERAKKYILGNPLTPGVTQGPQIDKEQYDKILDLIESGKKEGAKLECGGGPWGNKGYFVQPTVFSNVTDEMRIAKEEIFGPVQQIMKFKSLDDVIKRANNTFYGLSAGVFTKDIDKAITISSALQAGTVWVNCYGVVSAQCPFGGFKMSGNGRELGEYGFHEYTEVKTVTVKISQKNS
Tau fluor cs – Counterscreen qHTS for Inhibitors of Tau Fibril Formation, Fluorescence Polarization | tau K18 P301L Alexa594 fluorescence, heparin fibrillization | 0.93% of 280,000 active | Potency, µM (top dose mostly 57.7 µM), for the others: top-dose activity change, negative = decrease; active means well fitted curve in the direction sought with a large enough effect; inconclusive means small, poorly fitted or top-dose-only effect, or another doubt; inactive means no such curve, though single readings can be large; an effect the other way counts as inactive or inconclusive; further: nearly all actives have a fitted effect of over 55% in size
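Human tau K18 P301L (15 uM unlabeled, 0.24 uM Alexa 594-labeled) in 100 mM sodium acetate pH 7 with 20 uM heparin, 6 hr at 37 C. ThT 30 uM added, 1 hr ambient; Alexa 594 FP and total fluorescence read at 555/632 nm.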
Active calls of the source: *; ? = inconclusive; . = no result given; [ ] = remark or other dose. Unless noted, the call rests on the fitted dose curve; in most records, active means well fitted inhibition curve with a large enough effect (not every such curve was filed as active); inconclusive means small, poorly fitted or top-dose-only effect, or another doubt; inactive means no such curve, though single readings can be large or run the other way. Unless noted, on the % scale 0 is the no-effect control and ±100 the full control effect; potency means the concentration at half of the fitted maximal effect.

SMILES	HPGD block	JMJD2E inh	Tau fibril ThT	Tau fibril FP	ALDH1A1 inh	Tau fluor cs
Cc1ccc(C(=O)N/N=C\C=C\c2ccccc2[N+](=O)[O-])cn1	.	-9.2%	-2.9%	-3.3%	7.94µM*	-3.5%
COc1ccccc1CNC(=O)CCc1c(C)nn(-c2ccc(N3CCOCC3)nn2)c1C	.	.	-3.8%	5.8%	.	4.5%
Cc1cccc2c(N=O)c(O)[nH]c12	.	2.0%	?	1.0%	.	-14.9%
COc1cccc(C(=O)Nc2ccc(C3CC3(Cl)Cl)cc2)c1 (stereo unspecified)	.	-8.8%	-15.2%	?	11.2µM*	?
CN(C)C(CNS(=O)(=O)c1ccc(F)cc1)c1cccnc1 (stereo unspecified)	-5.1%	-5.3%	-3.3%	0.2%	14.0%	-1.0%
O=C(CC(=O)c1ccccc1)Nc1cccnc1Cl	-2.3%	6.6%	-11.3%	1.5%	?	-6.2%
C=CCn1c(Cc2cccs2)nnc1SCC(=O)Nc1cccc(OC)c1	-4.3%	1.9%	-9.6%	-1.6%	-2.3%	-9.4%
COc1ccc2c(C(=O)CN3CCN(c4ccccc4)CC3)c[nH]c2c1	-9.2%	-6.1%	?	8.3%	-6.0%	-27.6%
COc1cc(NC(=O)Cn2nc(-c3ccc(F)cc3)ccc2=O)ccc1-n1cnnn1	.	0.7%	-5.3%	-12.1%	?	-16.4%
CCOC(=O)CSc1nc2sc3c(c2c(=O)n1-c1ccccc1)CCC(C(C)(C)C)C3 (stereo unspecified)	.	.	-17.1%	?	.	-12.8%
N#Cc1nc(-c2cccc3ccccc23)oc1NCC1CCCO1 (stereo unspecified)	.	?	?	?	.	15.8µM*[quencher]
CCOC(=O)/C=C1\SCC(=O)N1CC(=O)NC(C)c1ccc(F)cc1 (stereo unspecified)	-11.8%	?	?	7.7%	3.2%	-13.5%
CC(C)Nc1nc(Cl)nc(N(C#N)CN2C(=O)c3ccccc3C2=O)n1	-8.3%	3.9%	-8.5%	-3.5%	?	3.5%
O=C(Nc1ccc(CN2CCOCC2)cc1)c1ccc(-c2cc(Cl)ccc2Cl)o1	?	?	-7.1%	?	?	?
O=C(NC(NNc1ccc([N+](=O)[O-])cc1)(C(F)(F)F)C(F)(F)F)c1ccc(F)cc1	31.6µM*	-0.4%	?	-19.1%	?	?
c1ccc(CSc2nnc(-c3cccs3)o2)cc1	20µM*	0.3%	-6.8%	-2.0%	-5.4%	-1.4%
CC(=O)n1cc(N(C(=O)CCl)c2ccc([N+](=O)[O-])cc2)c2ccccc21	.	-1.6%	28.2µM*	-7.1%	.	?
CCCOc1cccc(C2c3c(oc4ccc(F)cc4c3=O)C(=O)N2CCc2ccc(OC)cc2)c1 (stereo unspecified)	.	.	-2.3%	-10.4%	.	-6.6%
Cc1cccc(-c2nnc3n2N=C(c2ccccc2)CS3)c1	-11.8%	8.2%	-11.0%	-4.7%	6.1%	-2.0%
CCOC(=O)C1=C(C)NC2=C(C(=O)c3ccccc32)C1c1cccc2ccccc12 (stereo unspecified)	.	-5.1%	?	12.9%	.	14.1µM*[quencher]
CO[C@H]1C=CO[C@@]2(C)Oc3c(C)c(O)c4c(O)c(c(C=NN5CCN(C6CCCC6)CC5)c(O)c4c3C2=O)NC(=O)C(C)=CC=C[C@H](C)[C@H](O)[C@@H](C)[C@@H](O)[C@@H](C)[C@H](OC(C)=O)[C@@H]1C	.	?	17.8µM*	-16.0%	.	-25.9%
CC1(C)[C@@H](CC(=O)O)CCC[C@@H]1CC(=O)O	-1.7%	.	.	.	1.5%[13.5 µM]	.
CCc1ccc2c(c1)C(O)(CC(=O)c1cccs1)C(=O)N2 (stereo unspecified)	.	-5.8%	-8.5%	-3.4%	4.1%	3.2%
O=C(NCCO)Nc1ccc2nc(-c3ccco3)c(-c3ccco3)nc2c1	.	10.8%	5.3%	5.7%	?	8.6%
O=C(Oc1ccccc1)n1c(=S)oc2ccccc21	-11.7%	-17.4%	-8.2%	-6.0%	?	-8.3%
SMILES	HPGD block	JMJD2E inh	Tau fibril ThT	Tau fibril FP	ALDH1A1 inh	Tau fluor cs
CCCN(C(=O)Cn1nc(Cc2cccnc2)c2ccccc2c1=O)c1ccc(C(C)C)cc1	.	.	-9.8%	4.4%	.	-7.5%
CC(=O)N(c1nc(CCl)cs1)c1c(C)cc(C)cc1C	-6.0%	0.5%	0.8%	-5.3%	2.2%	8.3%
Cc1cc(NC(=O)c2cc3cccc([N+](=O)[O-])c3[nH]2)ccc1F	.	-5.9%	.	?	.	25.1µM*[quencher]
Cn1c(=O)c(CCc2ccccc2)nc2cnc(OCc3ccccc3)nc21	.	.	.	.	11.2µM*	.
Cc1ccc(C(=O)CCNc2ccc(Br)cc2)o1	-10.4%	0.3%	-21.7%	3.0%	11.2µM*	-21.5%
CO[C@@H]1COC(=O)CCC[C@@H](C)[C@H](OC)COC(=O)CCC[C@H]1C	.	.	-4.4%[11.5 µM]	-3.1%[11.6 µM]	3.0%[13.5 µM]	-4.8%[11.6 µM]
Cc1cc(C)cc([N+](=O)[O-])c1	-3.7%	.	.	.	2.8%	.
Cc1ccc(NC(=O)c2ccc3c(c2)C(=O)N(CC2CCCO2)C3=O)cc1C (stereo unspecified)	.	6.0%	-12.1%	-14.3%	3.16µM*	-24.1%
CC(C)Oc1ccc(C(=O)NCc2cccs2)cc1	?	-2.2%	-1.6%	1.9%	3.4%	-3.9%
CCN(CC)c1ccc(NC(=O)c2ccc3c(c2)c(C)c(C)n3C)cc1	.	-24.9%	3.98µM*	12.1%	?	?
COCCNC(=S)NNc1ccc(Cl)c(C(=O)O)c1	.	?	?	?	8.91µM*	-14.3%
S=C(NCc1cccs1)Nc1ccccc1	12.6µM*	-16.2%	5.4%	-2.8%	?	5.7%
CCOC(=O)C1(CCCc2ccccc2)CCN(C(=O)C(C)n2cncn2)CC1 (stereo unspecified)	.	-4.5%	-7.0%	2.7%	7.08µM*	-12.2%
Fc1ccc(C(NCCc2ccc(Cl)cc2)c2nnc(-c3ccccc3Cl)o2)cc1 (stereo unspecified)	.	.	?	-11.1%	.	-24.4%
CCCn1c(=O)c2sccc2n2c(CCCC(=O)NCCc3ccc(Cl)cc3)nnc12	.	.	3.4%	3.5%	.	-7.1%
O=C(O)CCCCCNC(=O)Cn1nnc2ccccc2c1=O	.	-0.1%	1.6%	5.5%	.	8.3%
CC[n+]1c(/C=C2/C=C(C)CC(C)C2)sc2ccccc21 (stereo unspecified)	.	22.4µM*	?	-11.7%	?	-18.8%
